The panel holds about 83,000 compounds, 20% with a hit somewhere; the sample as a whole holds those more often.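 Method: cells in 96-well plates; compound added at one concentration; 48 h incubation; percent growth measured; values under 10 scored active.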 Calls of active or inactive are those of the source.
Assays:
Test in all cases: NCI-60 one-dose screen, 48 h (100 = growth as untreated, 0 = no growth, -100 = all killed)
SR leukemia = conditions: 10 µM unless noted
RPMI-8226 leukemia = conditions: 10 µM unless noted
OVCAR-8 ovarian = conditions: 10 µM unless noted
OVCAR-5 ovarian = conditions: 10 µM unless noted
OVCAR-4 ovarian = conditions: 10 µM unless noted
SK-OV-3 ovarian = conditions: 10 µM unless noted
IGROV1 ovarian = conditions: 10 µM unless noted
OVCAR-3 ovarian = conditions: 10 µM unless noted
HS 578T breast = conditions: 10 µM
NCI/ADR-RES ovarian = conditions: 10 µM unless noted
T-47D breast = conditions: 10 µM unless noted
BT-549 breast = conditions: 10 µM unless noted
MDA-MB-435 melanoma = conditions: 10 µM unless noted
SW-620 colon = conditions: 10 µM unless noted
MCF7 breast = conditions: 10 µM unless noted
HCT-116 colon = conditions: 10 µM unless noted
HCC-2998 colon = conditions: 10 µM
KM12 colon = conditions: 10 µM unless noted

| Structure (SMILES) | growth (SR leukemia) | growth (RPMI-8226 leukemia) | growth (OVCAR-8 ovarian) | growth (OVCAR-5 ovarian) | growth (OVCAR-4 ovarian) | growth (SK-OV-3 ovarian) | growth (IGROV1 ovarian) | growth (OVCAR-3 ovarian) | growth (HS 578T breast) | growth (NCI/ADR-RES ovarian) | growth (T-47D breast) | growth (BT-549 breast) | growth (MDA-MB-435 melanoma) | growth (SW-620 colon) | growth (MCF7 breast) | growth (HCT-116 colon) | growth (HCC-2998 colon) | growth (KM12 colon) |
| --- | --- | --- | --- | --- | --- | --- | --- | --- | --- | --- | --- | --- | --- | --- | --- | --- | --- | --- |
| CCc1cc2c(c3ccc(C(=O)CBr)cc13)CCCC2 | 91.7% (inactive) | 113% (inactive) | 105% (inactive) | 91.1% (inactive) | 110% (inactive) | 103% (inactive) | 99.1% (inactive) | 102% (inactive) | 98.8% (inactive) | 93.5% (inactive) | 71.2% (inactive) | 80.3% (inactive) | 107% (inactive) | 111% (inactive) | 93.1% (inactive) | 102% (inactive) | 103% (inactive) | 103% (inactive) |
| Cc1cc2c(-c3nc4ccccn4c3NC34CC5CC(CC(C5)C3)C4)c(O)c(O)cc2c(O)c1-c1c(C)cc2c(-c3nc4ccccn4c3NC34CC5CC(CC(C5)C3)C4)c(O)c(O)cc2c1O | 13.1% (inactive) | 24.4% (inactive) | 12.3% (inactive) | 29.3% (inactive) | 21.4% (inactive) | -11.1% (active) | 21.3% (inactive) | 27.6% (inactive) | 21.8% (inactive) | 9.01% (active) | -0.388% (active) | 9.45% (active) | 16.5% (inactive) | 23.5% (inactive) | 12.3% (inactive) | 12% (inactive) | 31% (inactive) | 19.8% (inactive) |
| Clc1ccc2c(NCCNc3nc(N4CCCC4)nc4ccccc34)ccnc2c1 | -22.6% (active) | -18.2% (active) | 3.61% (active) | 23.6% (inactive) | -7.19% (active) | -63.3% (active) | 3.56% (active) | -65.8% (active) | 19.9% (inactive) | 60.2% (inactive) | -14% (active) | -11.3% (active) | -41.3% (active) | 5.27% (active) | 28.5% (inactive) | -63.6% (active) | 7.18% (active) | 10.9% (inactive) |
| C=CCCCOC1[C@H](OCc2ccccc2)C(OCc2ccccc2)C(OC)O[C@@H]1CNC(=O)c1cccc(I)c1 (stereo partly drawn) | 26.7% (inactive) | 8.34% (active) | 51.8% (inactive) | 69% (inactive) | 22.6% (inactive) | 45.5% (inactive) | 43.2% (inactive) | 50.1% (inactive) | 79.7% (inactive) | 25.9% (inactive) | 33.4% (inactive) | 57.5% (inactive) | 44.7% (inactive) | 32.6% (inactive) | 20.4% (inactive) | 19.8% (inactive) | 86.7% (inactive) | 38.5% (inactive) |
| COc1ccc2c(CCC(c3ccccc3)c3ccccc3)c3[n+](cc2c1OC)CCc1cc2c(cc1-3)OCO2 | -29.9% (active) | -9.79% (active) | 2.77% (active) | 29% (inactive) | 13.3% (inactive) | -12.8% (active) | 22.9% (inactive) | -0.03% (active) | 20.7% (inactive) | 78.9% (inactive) | 5.67% (active) | -29.1% (active) | -72% (active) | 11.5% (inactive) | 9.86% (active) | 6.81% (active) | -13.7% (active) | -76.7% (active) |
| CC(C)(C)CC(C)(C)Nc1c(-c2c(O)c3ccccc3oc2=O)nc2c(Cl)cc(C(F)(F)F)cn12 | 104% (inactive) | 99.2% (inactive) | 102% (inactive) | 109% (inactive) | 100% (inactive) | 93% (inactive) | 90.4% (inactive) | 112% (inactive) | 103% (inactive) | 108% (inactive) | 95.3% (inactive) | 78.7% (inactive) | 103% (inactive) | 102% (inactive) | 107% (inactive) | 70.4% (inactive) | 107% (inactive) | 103% (inactive) |
| CCCCCCCC(=O)SCC/C=C/[C@@H]1CC(=O)NCc2cccc(n2)C2=N[C@@](C)(CS2)C(=O)N[C@@H](C(C)C)C(=O)O1 | 13.7% (inactive) | 14.3% (inactive) | 7.64% (active) | 6.82% (active) | 18.3% (inactive) | -31.4% (active) | 3.42% (active) | -26.5% (active) | 15.4% (inactive) | 6.46% (active) | -14.1% (active) | 32% (inactive) | -9.48% (active) | 3.63% (active) | 15.5% (inactive) | -27.7% (active) | -73.4% (active) | 3.74% (active) |
| CSC1=C(N)C(=O)c2[nH]cc(CO)c2C1=N | 6.06% (active) | -32.9% (active) | -62% (active) | -76% (active) | -95.7% (active) | -94.4% (active) | -62.5% (active) | -74.8% (active) | 5% (active) | -23% (active) | -43.8% (active) | -93.5% (active) | -84.1% (active) | -56.2% (active) | -41.8% (active) | -86.7% (active) | -94.1% (active) | -63.4% (active) |
| C[C@@H](C[C@H](CCO)c1cc(C(F)(F)F)cc(C(F)(F)F)c1)c1ccc2ccccc2c1 | 30.6% (inactive) | 79.3% (inactive) | 102% (inactive) | 106% (inactive) | 94.6% (inactive) | 98.3% (inactive) | 75.3% (inactive) | 81% (inactive) | 106% (inactive) | 85.3% (inactive) | 55.2% (inactive) | 102% (inactive) | 38.8% (inactive) | 88.7% (inactive) | 78.9% (inactive) | 67.6% (inactive) | 86.1% (inactive) | 71.3% (inactive) |
| CCNC(=O)Nc1nc2ccc(Oc3ccnc(C(=O)NC)c3)cc2s1 | 30.4% (inactive) | 85% (inactive) | 91.6% (inactive) | 92.9% (inactive) | 83% (inactive) | 88.1% (inactive) | 90% (inactive) | 83.1% (inactive) | 87.3% (inactive) | 73.3% (inactive) | 62.6% (inactive) | 90.6% (inactive) | 3.1% (active) | 45.8% (inactive) | 36.9% (inactive) | 56% (inactive) | 71.9% (inactive) | 33.4% (inactive) |
| CCN1CCN(c2cc(C)nc(N(CCCNc3ccnc4cc(Cl)ccc34)Cc3cccs3)n2)CC1 | -34% (active) | -33.6% (active) | 15.7% (inactive) | 69.8% (inactive) | 30.4% (inactive) | 65.5% (inactive) | 10.3% (inactive) | -2.11% (active) | -22.4% (active) | 28.5% (inactive) | -18.7% (active) | -20.6% (active) | -79.8% (active) | -8.17% (active) | 12.3% (inactive) | 10.8% (inactive) | -27.2% (active) | 35.4% (inactive) |
| OCCNC(=S)Nc1ccc(-c2nc(N3C[C@H]4CC[C@@H](C3)O4)c3cccn3n2)cc1 | 11.1% (inactive) | 5.44% (active) | -7.06% (active) | -4.85% (active) | -7.17% (active) | -33.7% (active) | -19.9% (active) | -4.31% (active) | -28.6% (active) | 3.87% (active) | -22.5% (active) | -8.04% (active) | 0.28% (active) | 11.6% (inactive) | 9.19% (active) | 22.6% (inactive) | 20.8% (inactive) | 12% (inactive) |
| O=C(CNc1nc2ccccc2s1)Nc1ccc(-c2nc3ccccc3s2)cc1 | 91.3% (inactive) | 107% (inactive) | 102% (inactive) | 98.4% (inactive) | 102% (inactive) | 107% (inactive) | 66.6% (inactive) | 98% (inactive) | 100% (inactive) | 102% (inactive) | 73.9% (inactive) | 106% (inactive) | 109% (inactive) | 109% (inactive) | 24.8% (inactive) | 98.9% (inactive) | 92.1% (inactive) | 99.2% (inactive) |
| CC(C)C1CCC(C)C(C2(C#N)C(N)=NC(N)=C2C#N)C1=O (stereo not drawn) | 102% (inactive) | 89% (inactive) | 106% (inactive) | 103% (inactive) | 90.8% (inactive) | 107% (inactive) | 94.4% (inactive) | 98% (inactive) | 101% (inactive) | 97.1% (inactive) | 83.6% (inactive) | 98.8% (inactive) | 101% (inactive) | 102% (inactive) | 92.6% (inactive) | 99.2% (inactive) | 95.8% (inactive) | 92.9% (inactive) |
| COc1c(C(NC(=O)c2ccccc2)c2sccc2C)cc(Cl)c2cccnc12 (stereo not drawn) | 90% (inactive) | 89.1% (inactive) | 96.8% (inactive) | 96.6% (inactive) | 112% (inactive) | 89.3% (inactive) | 106% (inactive) | 117% (inactive) | 98.6% (inactive) | 98.2% (inactive) | 90.8% (inactive) | 97.1% (inactive) | 108% (inactive) | 100% (inactive) | 100% (inactive) | 84.1% (inactive) | 112% (inactive) | 104% (inactive) |
| COC(=O)CNC(=O)[C@@H](OC)[C@@H]1Cc2cc3cc(OC4CC(OC5CC(O)C(O)C(C)O5)C(O)C(C)O4)c(C)c(O)c3c(O)c2C(=O)[C@H]1OC1CC(OC2CC(OC3CC(C)(O)C(O)C(C)O3)C(O)C(C)O2)C(O)C(C)O1 (stereo partly drawn) | 11.1% (inactive) | 2.86% (active) | 12.4% (inactive) | 16.4% (inactive) | 2.95% (active) | 24.3% (inactive) | 32% (inactive) | 3.71% (active) | -6.65% (active) | 88.2% (inactive) | 11.3% (inactive) | -44.3% (active) | -39.2% (active) | 12.7% (inactive) | 7.64% (active) | 3.52% (active) | -42.3% (active) | 6.86% (active) |

— PubChem BioAssay (NCI)
